# AI-2 QS mod: Vibrio harveyi AI-2 quorum sensing modulation. Vibrio harveyi JMH597 AI-2 luminescence/OD600 ratio, 9 h; stronger effect = lower value; strain lacks LuxN and CqsS sensors; 0 = neutral-control median. activity change, % at 7.5 µM. 300,000 compounds, 0.4% hits. AID 2094; in the data active = activity change below about -75%, passing the limit was not always enough;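 also: luminescence divided by OD600 gain over 9 h not by final OD600 alone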
# SMARCA2 activ: SMARCA2 function activation, primary screen; MG213 cells, MMTV-luciferase reporter, dexamethasone, overnight; activation, % at 9.1 µM; 370,000 compounds, 1% hits; AID 652017; in the data active = activation above about 7.8%;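 also: 0% = vehicle wells and 100% = reference activator wells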
# HSF1 inh: HSF1 inhibition; NIH3T3-HGL HSE-luciferase, MG132-induced, luminescence 8 h; stronger effect = lower value; activity change, negative = inhibition, % at 7.5 µM (by protocol); 300,000 compounds, 0.77% hits;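 active = more than half of replicate wells show activity change below -50%, luminescence cut by over half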;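 also: luciferase reports HSF-1 transcriptional activity via heat shock element; 0% = median of DMSO wells and -100% = zero luminescence signal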
# GAA850 FXN act: increases GAA850 frataxin promoter reporter activity; HEK293 lucGAA850 FXN promoter luciferase reporter, 24 h; percent of 10 µM SAHA response; activation, % at 6 µM; 360,000 compounds, 0.56% hits; AID 540364;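 active = activation above the average of all compounds screened plus 3 SD, cutoff fixed separately per campaign, cut at about 7.5% in these data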;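 also: 0% = DMSO wells and 100% = 10 µM SAHA wells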
# PG9 binder: binds the HIV-1 gp120 antibody PG9. TR-FRET gp120-PG9 antibody binding. 360,000 compounds, 0.43% hits. inhibition, % at 6.7 µM; in the data active = inhibition above about 8.5%
# HSP90 refold inh: HSP90 refolding inhibition in rabbit reticulocyte lysate; luciferase refolding luminescence, 3 h; inhibition, % at 5.6 µM; 290,000 compounds, 0.91% hits; AID 1789;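 active = inhibition above the screen-wide mean plus 3 SD, computed separately per campaign, cut at about 16% in these data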;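 also: 0% = DMSO wells and 100% = 60 µM geldanamycin wells; inhibitors lower the luminescence because luciferase stays unfolded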
# SMARCA2 act conf: confirmation of SMARCA2 (BRM) function activators | shares compounds with SMARCA2 activ | MG213 cells, MMTV-luciferase with dexamethasone, luminescence, overnight; MG213 cells expressing E1A, Rb sequestered; DMSO wells 0%, reference activator 100% | activation, % at 9.1 µM | 3,500 compounds, 30% hits | AID 652260;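 active = activation above its plate's cutoff, the mean activation of tested wells plus 3 SD, cut at about 7.9% in these data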
# GAL4-VP16 Luc: counter-screen for SMARCA2 activators: GAL4-VP16 luciferase reporter activation. 3,500 compounds, 41% hits. activation, % at 9.1 µM. shares compounds with SMARCA2 activ. HEK293 GAL4-VP16 pG5luc reporter, luciferase luminescence; scaled: DMSO wells 0%, SAHA wells 100%;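 active = activation above the solvent-only control well mean plus 3 SD, averaged across control plates, cut at about 5.2% in these data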
# Numbers without * were called inactive; . = not tested or not shown. Most compounds without a hit are left out; they make up all but 3.4% or so of the library.
SMILES,AI-2 QS mod,SMARCA2 activ,HSF1 inh,GAA850 FXN act,PG9 binder,HSP90 refold inh,SMARCA2 act conf,GAL4-VP16 Luc
Cc1ccc(S(=O)(=O)N2CCOCC2)cc1C(=O)OCC(=O)NC1CCCCC1,.,-1.3,.,-0.5,-0.5,.,.,.
CCCC(=O)Nc1nc2ccc(C(=O)OCC)cc2s1,17.8,1.6,15.6,4.1,0.1,7.3,.,.
c1coc(CNc2nc3ccccc3s2)c1,23.2,9.7*,30.1,3.7,-2.0,12.3,15.0*,12.2*
NC(=O)CSc1nc2ccccc2c(=O)n1Cc1ccccc1,26.5,-1.3,2.9,1.3,-3.0,-5.4,.,.
N#Cc1ccc(OCc2c(-c3ccccc3)nnn2CC(=O)O)cc1,.,-6.5,.,2.9,0.8,.,.,.
C=CCNc1nc(NCc2ccc(N(C)C)cc2)c2sc(-c3ccccc3)cc2n1,.,10.1*,.,3.3,0.9,.,11.0*,10.8*
C[C@H]1O[C@@H](n2c3ccc(Cl)cc3c3ccc4c5cc(Cl)ccc5[nH]c4c32)[C@H](O)[C@H](O)[C@H]1O,.,-3.5,.,.,.,.,.,.
COc1ccnc(Oc2ccc(C)cc2)c1C#N,2.2,0.0,7.0,2.8,0.2,-2.3,.,.
Cc1ccc(CNC(=O)C2CCC(=O)N(C3CCCC3)C2)c(F)c1F (configuration not stated),5.3,9.7*,-0.5,1.8,1.0,0.1,-2.4,0.2
Cc1ccc(Cc2c(-c3ccc(Br)cc3)nc3cc(C)ccn23)cc1,.,8.2*,.,3.1,0.8,.,4.7,4.3
CCCCN=C(N)NC(=O)c1ccccc1,.,-0.7,.,.,.,.,.,.
O=C(c1cccc(Br)c1)N1CCN(C(=O)c2cccc(Br)c2)CC1,9.5,8.8*,-1.9,0.2,0.2,0.4,0.5,-1.1
Cc1cc(F)ccc1-c1cc(C(=O)NCC2CCCCC2)[nH]n1,.,8.6*,.,-0.1,1.7,.,-1.1,0.4
N/C(=N\OC(=O)c1cccs1)c1cccc([N+](=O)[O-])c1,18.4,10.6*,46.7,5.4,-0.6,2.8,2.2,6.5*
CCOC(=O)c1csc(NC(=O)c2ccc(OC)c(OC)c2)n1,9.7,-2.5,-10.2,-0.2,-0.7,4.6,.,.
COc1cc(Nc2c3ccccc3nc3ccccc23)cc(OC)c1OC,33.9,8.2*,13.2,-2.0,-11.0,2.8,30.5*,0.9
O=C(NCc1ccccc1)c1cc(-c2cccs2)on1,-42.4,-0.3,9.9,3.4,-2.6,-5.9,.,.
COCCCNC(=S)Nc1cc(C)c(C)cc1C,3.7,8.6*,-5.0,-0.5,-0.8,-1.6,5.1,0.9
CCOC(=O)c1cnc2ccc(Cl)cc2c1NCCN(C)C,23.4,-0.7,1.9,4.1,2.4,0.3,.,.
C/C(=N\NC(=S)NCc1ccccc1)c1cccs1,12.8,8.1*,5.4,1.2,-1.6,1.8,2.4,1.2
O=C(c1ccc(Cl)cc1Cl)N1CCc2ccccc21,.,-1.6,-2.3,0.6,-1.4,2.2,.,.
COCCN(C(=O)COC(=O)/C=C/c1ccc(SC)cc1)c1c(N)n(Cc2ccccc2)c(=O)[nH]c1=O,.,-4.2,.,-0.2,-4.3,.,.,.
CCOC(=O)C(=O)Nc1ccccc1C(=O)Nc1ccc(OC)cc1,18.4,9.1*,-5.9,3.3,1.0,4.6,-0.3,1.2
N#C/C(C(=O)NCc1ccccc1)=C1/N=C(NC(=O)c2ccco2)c2ccccc21,9.3,10.2*,17.0,2.5,-5.3,3.3,1.5,3.0
CC1(CCCN2C(=O)c3ccccc3C2=O)OCCO1,30.6,10.4*,5.6,-0.5,-1.2,.,4.7,3.9
SMILES,AI-2 QS mod,SMARCA2 activ,HSF1 inh,GAA850 FXN act,PG9 binder,HSP90 refold inh,SMARCA2 act conf,GAL4-VP16 Luc
Oc1c(N=Nc2ccc(F)cc2)ccc2ccccc12,2.9,10.8*,10.2,2.5,-1.2,2.6,4.0,8.6*
O=C(COC(=O)c1ccc2c(c1)OCCO2)Nc1ccc(F)cc1F,.,-2.9,.,-1.6,0.3,.,.,.
COC(=O)[C@]12C[C@H](CC(=O)NCCCN3CCCC3=O)C(=O)N(Cc3ccco3)C1=C[C@H](COCc1ccccc1)O[C@@H]2C,.,-1.5,.,.,.,.,.,.
CCN1C(=O)/C(=C2/Sc3ccc(OC)cc3N2C)SC1=Nc1ccc(OC)cc1,1.0,0.5,0.7,2.1,-2.5,1.3,.,.
Cc1ccc(N2C(S)=C(C#N)C(=O)NC2c2cccs2)cc1 (configuration not stated),39.0,8.0*,-4.4,1.0,-2.1,-5.3,2.2,0.4
O=C(Cn1sc2ccccc2c1=O)Nc1ccccc1,.,12.4*,.,-4.6,0.9,.,6.1,-0.4
O=C(N[C@H](Cc1ccccc1)C(=O)N1CCN(c2ncccn2)CC1)[C@H]1O[C@@H](n2ccc(=O)[nH]c2=O)[C@H](O)[C@@H]1O,.,-0.1,.,.,-0.4,.,.,.
c1ccc(CSc2nc3ncccn3n2)cc1,.,8.7*,.,3.0,-0.1,.,12.2*,8.8*
Cc1cccc(N=Nc2cnc(N)s2)c1,13.7,8.1*,13.2,7.0,-1.5,-3.5,3.7,4.3
CC(C)CN1C(=O)[C@]2(CC(=O)N(C)C2c2ccccc2)c2cc(-n3cc(C4=CCCCC4)nn3)ccc21 (some centres not stated),.,-4.3,.,.,.,.,.,.
O=C(N/N=C/c1ccc(-c2ccccc2Cl)o1)c1ccccc1,15.8,4.2,5.6,0.8,-0.5,3.7,.,.
COc1ccc(N/C(C)=C/C(=S)Nc2ccccc2)cc1,6.3,11.5*,8.4,3.1,-1.0,-3.1,2.6,1.9
COc1ccc(-c2csc(NCc3ccco3)n2)cc1,-3.3,9.2*,9.9,5.0,1.1,-0.5,9.5*,12.8*
CNC(=S)NNC(=O)c1sc2cc(C(F)(F)F)cnc2c1-c1ccccn1,8.5,8.0*,-0.1,-0.5,-2.6,0.5,1.2,1.6
COc1ccc(N2CC(C(=O)N3CCN(c4ccccc4)CC3)CC2=O)cc1 (configuration not stated),18.7,0.5,-3.5,1.8,-0.8,0.5,.,.
COc1ccc2c(c1)CN1CN(CC(C)C)S(=O)(=O)CC21 (configuration not stated),.,-4.7,.,.,.,.,.,.

# Screening results from PubChem BioAssay.
